ChEMBL document CHEMBL4513152, “CO-ADD screening of Yantai University (China) compounds”
Measured potencies and affinities stand elsewhere.

Columns and labels:
Klebsiella pneumoniae = conditions: Concentration 32 ug.mL-1; ASSAY_TEST Inhibition of Bacterial Growth; detection method Absorption (OD600); MEDIA CAMHB; plate type 384well; NBS; CORNING #3640; time 18 hr
Candida albicans = conditions: 32 ug/mL
Cryptococcus neoformans = conditions: Concentration 32 ug.mL-1; ASSAY_TEST Inhibition of Fungal Growth; detection method Resazurin; Absorption (OD600-OD570); plate type 384well; NBS; CORNING #3640

| SMILES | Inhibition (Klebsiella pneumoniae) [%] | Inhibition (Candida albicans) [%] | Inhibition (Cryptococcus neoformans) [%] |
| --- | --- | --- | --- |
| CC(=O)O[C@H]1C[C@@]2(C)C(C[C@@H](O)C3[C@@]4(C)CC[C@@H](O)[C@@H](C)C4CC[C@@]32C)/C1=C(\CCC=C(C)C)C(=O)Oc1ccc(CCO[N+](=O)[O-])cc1 (some centres undefined) | 24.64 | 7.08 | -126.19 |
| CC(=O)O[C@H]1C[C@@]2(C)C(C[C@@H](O)C3[C@@]4(C)CC[C@@H](OC(=O)CCC(=O)Oc5ccc(CCO[N+](=O)[O-])cc5)[C@@H](C)C4CC[C@@]32C)/C1=C(\CCC=C(C)C)C(=O)OCc1ccccc1 (some centres undefined) | -3.54 | -8.49 | -78.97 |
| CC(=O)O[C@H]1C[C@@]2(C)C(C[C@@H](O)C3[C@@]4(C)CC[C@@H](OC(=O)c5ccccc5C(=O)Nc5ccc(N)cc5)[C@@H](C)C4CC[C@@]32C)/C1=C(\CCC=C(C)C)C(=O)OCc1ccccc1 (some centres undefined) | 5.38 | 25 | -105.92 |
| CC(=O)O[C@H]1C[C@@]2(C)C(C[C@@H](O)C3[C@@]4(C)CC[C@@H](OC(=O)C(C)N)[C@@H](C)C4CC[C@@]32C)/C1=C(\CCC=C(C)C)C(=O)OCc1ccccc1 (some centres undefined) | 8.77 | 16.1 | 90.52 |
| CC(=O)O[C@H]1C[C@@]2(C)C(C[C@@H](O)C3[C@@]4(C)CC[C@@H](OC(=O)CCC(=O)O)[C@@H](C)C4CC[C@@]32C)/C1=C(\CCC=C(C)C)C(=O)OCc1ccccc1 (some centres undefined) | 31.46 | -1.56 | -100.19 |
| CC(=O)O[C@H]1C[C@@]2(C)C(C[C@@H](O)C3[C@@]4(C)CC[C@@H](OC(=O)CO[N+](=O)[O-])[C@@H](C)C4CC[C@@]32C)/C1=C(\CCC=C(C)C)C(=O)OCc1ccccc1 (some centres undefined) | 17.67 | 0.87 | -43.62 |
| CC(=O)O[C@H]1C[C@@]2(C)C(C[C@@H](O)C3[C@@]4(C)CC[C@@H](OC(=O)C(N)CC(C)C)[C@@H](C)C4CC[C@@]32C)/C1=C(\CCC=C(C)C)C(=O)OCc1ccccc1 (some centres undefined) | 5.15 | 2.67 | -45.25 |
| CC(=O)O[C@H]1C[C@@]2(C)C(C[C@@H](O)C3[C@@]4(C)CC[C@@H](OC(=O)C(N)C(C)C)[C@@H](C)C4CC[C@@]32C)/C1=C(\CCC=C(C)C)C(=O)OCc1ccccc1 (some centres undefined) | 18.28 | 14.4 | 88.23 |
| CC(=O)O[C@H]1C[C@@]2(C)C(C[C@@H](O)C3[C@@]4(C)CC[C@@H](OC(=O)c5ccccc5C(=O)Nc5cccc(N)c5)[C@@H](C)C4CC[C@@]32C)/C1=C(\CCC=C(C)C)C(=O)OCc1ccccc1 (some centres undefined) | 1.34 | 1.55 | -66.02 |
| CC(=O)O[C@H]1C[C@@]2(C)C(CC(=O)C3[C@@]4(C)CC[C@@H](OC(=O)CCCCO[N+](=O)[O-])[C@@H](C)C4CC[C@@]32C)/C1=C(\CCC=C(C)C)C(=O)OCc1ccccc1 (some centres undefined) | 10.79 | -1.47 | -85.18 |
| CC(=O)O[C@H]1C[C@@]2(C)C(CC(=O)C3[C@@]4(C)CCC(=O)[C@@H](C)C4CC[C@@]32C)/C1=C(\CCC=C(C)C)C(=O)OCc1ccccc1 (some centres undefined) | 19.97 | 6.47 | -73.01 |
| CC(=O)O[C@H]1C[C@@]2(C)C(CC(=O)C3[C@@]4(C)CC[C@@H](OC(=O)CCCCCO[N+](=O)[O-])[C@@H](C)C4CC[C@@]32C)/C1=C(\CCC=C(C)C)C(=O)OCc1ccccc1 (some centres undefined) | 8.79 | -2.93 | -87.68 |
| CC(=O)O[C@H]1C[C@@]2(C)C(C[C@@H](O)C3[C@@]4(C)CC[C@@H](OC(=O)CCCCCO[N+](=O)[O-])[C@@H](C)C4CC[C@@]32C)/C1=C(\CCC=C(C)C)C(=O)OCc1ccccc1 (some centres undefined) | -0.98 | -2.51 | -81.56 |
